Experimental data from PubChem BioAssay (NCI).
The panel holds about 79,000 compounds, 15% with a hit somewhere; the sample as a whole holds those more often. Cut-off read from the data, not from the text of the source: active = growth inhibition above about 70%; inactive = the rest.

Assays:
[1] = NCI Yeast Anticancer Drug Screen. Data for the rad50 strain (AID 155);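 note: 0% = growth of vehicle-only cultures of the same strain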; details: S. cerevisiae rad50 strain growth inhibition; at 50.0 µM; stronger effect = higher value
Procedure, shortened: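 A DNA repair-deficient yeast mutant serves as the test organism; compound-induced growth inhibition is calculated against vehicle-treated cells.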

[2] = NCI Yeast Anticancer Drug Screen. Data for the mec2-1 strain (AID 157); details: S. cerevisiae mec2-1 strain, at 50.0 µM, stronger effect = higher value
Procedure, shortened: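 Growth inhibition is read against vehicle-treated controls after compound exposure of the mec2-1 yeast strain, which is defective in DNA damage repair or cell cycle control.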

[3] = NCI Yeast Anticancer Drug Screen. Data for the sgs1 mgt1 strain (AID 161);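 note: 0% = growth of cultures given vehicle only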; details: S. cerevisiae sgs1 mgt1 strain, at 50.0 µM, stronger effect = higher value
Procedure, shortened: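 Growth of a repair-deficient yeast mutant was monitored after compound treatment and expressed as inhibition relative to vehicle-treated cultures.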

[4] = NCI Yeast Anticancer Drug Screen. Data for the cln2 rad14 strain (AID 165);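 note: 0% = growth equal to vehicle treated cultures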; details: S. cerevisiae cln2 rad14 strain, at 50.0 µM, stronger effect = higher value
Procedure, shortened: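 Growth inhibition, relative to vehicle-treated controls, is the read-out. The test organism is a yeast strain with defined genetic alterations, cln2 rad14.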

[5] = NCI Yeast Anticancer Drug Screen. Data for the bub3 strain (AID 167); details: S. cerevisiae bub3 mutant strain, at 50.0 µM, stronger effect = higher value
Procedure, shortened: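 Inhibition values come from growth of compound-treated mutant yeast normalised to vehicle-treated controls.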

[6] = NCI Yeast Anticancer Drug Screen. Data for the mlh1 rad18 strain (AID 175); details: S. cerevisiae mlh1 rad18 strain growth inhibition; at 50.0 µM; stronger effect = higher value
Procedure, shortened: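 Cells of a genetically altered yeast strain, deficient in DNA damage repair, were treated with compound. Their growth was then compared with that of vehicle-treated cultures to give inhibition.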

Measured: growth inhibition

O=[N+]([O-])C1CCCCC1
inactive: [1] -11.8% | [2] -34.6% | [3] 3.3% | [4] 17.6% | [5] -8.35% | [6] 14.1%

S=C1N=C(Cl)/C(=C\c2ccccc2)N1
inactive: [1] -4.65% | [2] -23.9% | [3] 3.45% | [4] 24.1% | [5] 11.5% | [6] -14.4%

C[P+](Cc1ccc([N+](=O)[O-])cc1)(c1ccccc1)c1ccccc1
inactive: [1] -2.85% | [2] -19.1% | [3] -3.15% | [4] -1.7% | [5] -9.8% | [6] -7.15%

CCOC(=O)n1cccc(C)c1=N
inactive: [1] -10.1% | [2] 13.7% | [3] 18.9% | [4] -17.2% | [5] -8.85% | [6] 27.1%

CCC(CO)(CO)[N+](=O)[O-]
inactive: [1] 10.2% | [2] -2% | [3] -20.5% | [4] 5% | [5] 16.8% | [6] 7.25%

COCc1cc(CC(C)=O)nc(C/C=N/NC(N)=O)n1
inactive: [1] -18.4% | [2] -10.4% | [3] -9.75% | [4] -28.4% | [5] -47% | [6] -11.7%

CCCCCCCCCCCc1cc(=O)c2c(O)cccc2o1
inactive: [1] -5% | [2] -28.6% | [3] 9.55% | [4] -3.9% | [5] 4% | [6] -14.4%

Cc1nc(Cl)c(Cl)c(Cl)n1
inactive: [1] 5% | [2] -7.9% | [3] -0.6% | [4] 5.55% | [5] -4% | [6] -5.2%

O=C1c2ccccc2C(=O)N1OCc1csc(-c2ccccc2)n1
inactive: [1] 5.5% | [2] 6.25% | [3] -4.2% | [4] 5.25% | [5] 0.95% | [6] 27.4%

Cc1nn(C(=O)CC(=O)Nc2ccc(Cl)cc2)c(C)c1N=Nc1ccccc1F
inactive: [1] -40% | [2] -25.5% | [3] -60.6% | [4] -12.4% | [5] -28.4% | [6] -43%

Cc1ccc(S(=O)(=O)NC(Cc2ccccc2)C(=O)NCc2cccnc2)cc1 (stereo unspecified)
inactive: [1] 23.6% | [2] -8.4% | [3] 5.2% | [4] 4.45% | [5] -4.1% | [6] 4.65%

COc1cc(-c2cc(=O)c3cc4c(=O)cc(-c5cc(OC)c(OC)c(OC)c5)oc4cc3o2)cc(OC)c1OC
inactive: [1] -11.2% | [2] 1.25% | [3] 11.2% | [4] -75% | [5] -7.7% | [6] -5%

CCCCCCCCCCCCCCOc1ccc(S(=O)(=O)/N=C(\N)NC(N)=NCCCCCCCCCC)cc1
inactive: [1] 30.2% | [2] -9.6% | [3] 10.2% | [4] -21.1% | [5] -2.2% | [6] 2.15%

COc1ccc(C(CC(=O)O)CC(=O)O)cc1
inactive: [1] 46.3% | [2] 12.3% | [3] 16.9% | [4] 15.1% | [5] 6.35% | [6] 44.5%

O=C(CSC1=NCCN1)c1ccccc1
inactive: [1] -17.9% | [2] 6.3% | [3] -27.1% | [4] -57.9% | [5] 8.55% | [6] 11.6%

COc1ccc(NC(=S)N(CCC#N)C2CCCCC2)cc1
inactive: [1] -1.1% | [2] -24.3% | [3] -3% | [4] 16.8% | [5] -1.5% | [6] -4.05%

Cc1ccc(S(=O)(=O)Oc2cc(-c3ccccc3)nc3ccccc23)cc1
inactive: [1] 5.35% | [2] -7.25% | [3] 2.95% | [4] 11.7% | [5] 27.6% | [6] 9.85%

COC(=O)[C@H]1O[C@H]1c1cccc[n+]1[O-]
inactive: [1] 10.1% | [2] -2.4% | [3] 3.9% | [4] -24.6% | [5] 9.3% | [6] -0.9%

COc1ccc(-c2cc(-c3ccco3)c(C#N)c(=S)n2C2OC(COC(C)=O)C(OC(C)=O)C(OC(C)=O)C2OC(C)=O)cc1 (stereo unspecified)
inactive: [1] 19.6% | [2] -4.25% | [3] 12.7% | [4] -2.75% | [5] 4.25% | [6] 34.2%

CCOC(=O)Cc1ccc2c(c1)sc1nc(-c3ccc(OC)cc3)cn12
inactive: [1] 38.8% | [2] 19.5% | [3] 21.2% | [4] 32.3% | [5] 31.1% | [6] 18.6%

CCCCNS(=O)(=O)c1cc(C(=O)O)cc(C(=O)O)c1
inactive: [1] 2.55% | [2] -7% | [3] 4.25% | [4] -33.9% | [5] 2.75% | [6] -1.7%

O=C(O)Cc1cc(I)c(Oc2ccc(O)cc2)c(I)c1
inactive: [1] -5% | [2] -29.4% | [3] 6.05% | [4] 15.2% | [5] -9.5% | [6] 3.9%

CC(=O)OCc1ccnc2ccc(OC(C)=O)cc12
inactive: [1] 0.05% | [2] 15.4% | [3] -6.4% | [4] -8.75% | [5] -5.2% | [6] 2.75%

CCC1=C(C)/C(=C/c2[nH]c(C)cc2C)N=C1C
inactive: [1] 5.5% | [2] 0.95% | [3] 3.65% | [4] -54.6% | [5] 0.25% | [6] 12.2%

Nc1nc(=O)n(C2CCC(CO)O2)cc1F (stereo unspecified)
inactive: [1] 34.7% | [2] 18.1% | [3] 16.2% | [4] -2.65% | [5] 10.5% | [6] 5.05%

Cc1cccc2c(=O)[nH]c(=O)[nH]c12
inactive: [1] -14.2% | [2] -12.2% | [3] -2.15% | [4] -58.8% | [5] -4.4% | [6] -20.1%

CSc1nc2c(c(=O)n1C)N=C(c1ccc([N+](=O)[O-])cc1)CC(c1ccccc1)N2 (stereo unspecified)
inactive: [1] 6.8% | [2] 3.1% | [3] 17.8% | [4] 10.7% | [5] 18.1% | [6] -16.2%

CCCCCC(=O)NCCCOC
inactive: [1] -20% | [2] 10.8% | [3] -0.35% | [4] -46.4% | [5] -13.7% | [6] -8.9%

NCCNCC(O)CO (stereo unspecified)
inactive: [1] -2.4% | [2] -18.6% | [3] -21.4% | [4] -9.5% | [5] 3.9% | [6] 6.15%

COc1ccc(/C=N/NS(=O)(=O)c2ccc(/C=C3\NC(=O)N(C)C3=O)cc2)cc1
inactive: [1] -10.5% | [2] 22.1% | [3] -21.9% | [4] 6.5% | [5] -23.7% | [6] 27.1%

COC(=O)C1C(=O)c2ccccc2C(C)C1c1ccccc1C (stereo unspecified)
inactive: [1] 5% | [2] 41.4% | [3] 26.2% | [4] 4.15% | [5] 55.8% | [6] 27.6%

CCCCCC(=O)c1ccc2[nH]c3c(C)cc([N+](=O)[O-])c(C)c3c2c1
inactive: [1] 3.65% | [2] -35.6% | [3] -34.6% | [4] -2.8% | [5] -17.2% | [6] -10.3%

CC(O)C(O)C(O)C(O)C#N (stereo unspecified)
inactive: [1] 20.6% | [2] 18% | [3] 12.2% | [4] 11% | [5] 0.15% | [6] 10.1%

O=C(O)CO
inactive: [1] -7.7% | [2] 3.05% | [3] -6.25% | [4] -1.25% | [5] -9.15% | [6] -29.1%

CC(=O)O[C@@H]1C[C@]2(C)[C@@H](C(C)=O)CC[C@H]2[C@@H]2CCC3=CC(=O)CC[C@]3(C)[C@H]21
inactive: [1] -7.5% | [2] -8.25% | [3] -23% | [4] 11.4% | [5] -10.4% | [6] 13.2%

CCN(CC)CCNc1ccc2ncn3c4c(OC)cccc4c(=O)c1c23
inactive: [1] 2.7% | [2] -17.1% | [3] 21.8% | [4] 18.4% | [5] -46.8% | [6] 67.2%
